In ChEMBL document CHEMBL4513146, “CO-ADD screening of Karazin Kharkiv National University (Ukraine) compounds”:
Measured potencies and affinities stand elsewhere.

Tests used:
[1] = test system: Staphylococcus aureus; settings: Concentration 32 ug.mL-1;; ASSAY_TEST Inhibition of Bacterial Growth; detection method Absorption (OD600); MEDIA CAMHB; plate type 384well; NBS; CORNING #3640; time 18 hr
[2] = test system: Escherichia coli; settings: Concentration 32 ug.mL-1;; ASSAY_TEST Inhibition of Bacterial Growth; detection method Absorption (OD600); MEDIA CAMHB; plate type 384well; NBS; CORNING #3640; time 18 hr

| Structure (SMILES) | Inhibition [1] [%] | Inhibition [2] [%] |
| --- | --- | --- |
| COc1ccc(CCn2c(=O)c3sccc3n3c(=O)n(CC(=O)c4ccccc4)nc23)cc1OC | 14.35 | 3.29 |
| O=C(CSc1nnc2c3cc(-c4ccc(F)cc4)nn3ccn12)NCc1ccccc1 | -2.17 | -6.24 |
| CCc1ccccc1Sc1nccn2c(=O)n(CC(=O)Nc3cc(Cl)c(OC)cc3OC)nc12 | -16.84 | -7.56 |
| CC(=O)c1ccc(NC(=O)Cn2nc3ccc(-c4ccc(C)c(C)c4)nn3c2=O)cc1 | 9.12 | -4.24 |
| COc1cccc(-n2ccn3c(SCC(=O)Nc4ccc(C(C)C)cc4)nnc3c2=O)c1 | 0.38 | -24.97 |
| O=C(Cn1nc2ccc(-c3ccc(Cl)cc3)nn2c1=O)N1CCN(c2ccc(F)cc2)CC1 | 4.1 | -5.18 |
| COc1cccc(CNC(=O)CSc2nnc3c4cc(-c5ccc(C)cc5)nn4ccn23)c1 | -18.93 | -18.15 |
| CCOc1ccc(-c2nc(CSc3nc4ccccc4n4c(C)nnc34)c(C)o2)cc1 | 7.53 | 1.84 |
| CCOC(=O)c1ccc(NC(=O)Cn2nc3c4cc(-c5ccc(Cl)cc5)nn4ccn3c2=O)cc1 | 1.13 | -5.39 |
| COc1ccc(N(Cc2ccc(F)cc2)S(=O)(=O)c2ccc3nncn3c2)cc1 | -7.56 | -2.8 |
| COc1ccc(NC(=O)Cn2nc3nc(N4CCOCC4)ccn3c2=O)cc1F | -2.35 | -9.58 |
| Cc1ccccc1Oc1nccn2c(=O)n(CC(=O)Nc3ccc(C(C)C)cc3)nc12 | -1.76 | -10.99 |
| CCc1nnc2c(S(=O)(=O)N(Cc3ccc(F)cc3)c3cccc(Cl)c3)cccn12 | 8.4 | -8.07 |
| Cc1ccccc1Cn1nc2c(=O)n(-c3ccc(Br)cc3)ccn2c1=O | 4.33 | 1.73 |
| O=C(Cn1nc2c(SC3CCCCC3)nccn2c1=O)N1CCN(c2ccc(F)cc2)CC1 | 8.31 | -3.97 |
| Cc1ccc(-c2cc3c4nnc(SCC(=O)Nc5ccc(C#N)cc5)n4ccn3n2)cc1 | -4.94 | -8.26 |
| O=C(Cn1nc2ccc(Sc3cccc(F)c3)nn2c1=O)Nc1cccc(Cl)c1 | -0.09 | -4.86 |
